Where “and” joins values, the source holds several entries; their conditions need not be identical. Equal entries are not always repeated. Records with an inconclusive call do not appear. Some structures have more than one record in an assay (separate samples or runs), and their calls can disagree. Calls of active or inactive are those of the source. Rule for the calls, unless noted: active = hit-call score of the fitted dose curve at least 0.9, where 1 is the maximum; inconclusive = response in the unintended direction; inactive = score below 0.9.
Tests used:
[1] = target: Bile acid receptor (Homo sapiens) (UniProt Q96RI1); test: ATG_FXR_TRANS: Attagene TRANS-FACTORIAL HepG2 Assay for Farnesoid X Receptor (FXR) (AID 2282979); details: HepG2 Attagene TRANS FXR-GAL4 reporter transcription;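 note: hits raise reporter mRNA above DMSO so AC50 marks FXR activation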
Outline: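 Chimeric FXR-GAL4 activity in transiently transfected human HepG2 liver cells is scored as induction of reporter mRNA after 24 h of dosing. Detection uses RT-PCR with fluorescent labelling and capillary electrophoresis, with DMSO serving as baseline.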

[2] = target: Oxysterols receptor LXR-alpha (Homo sapiens) (UniProt Q13133); test: ATG_LXRa_TRANS: Attagene TRANS-FACTORIAL HepG2 Assay for human Liver X Receptor alpha (LXRa) (AID 2282980); details: HepG2 Attagene TRANS reporter, LXRa transactivation
Outline: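 Transient HepG2 transfectants, 24 h dosing, RT-PCR/CE mRNA reporter quantitation; gain-of-signal vs DMSO.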

[3] = target: Oxysterols receptor LXR-beta (Homo sapiens) (UniProt P55055); test: ATG_LXRb_TRANS: Attagene TRANS-FACTORIAL HepG2 Assay for human Liver X Receptor beta (LXRb) (AID 2282981); details: HepG2 Attagene TRANS GAL4-LXRb reporter, mRNA
Outline: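 After 24 h of chemical treatment, transfected HepG2 cells yield total RNA; reporter cDNA is PCR-amplified, FAM-labelled, HpaI-cut and run on capillary electrophoresis. Signal reflects chimeric LXRb-Gal4 activity on GAL4-UAS reporters.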

[4] = ATG_M_06_TRANS: Attagene TRANS-FACTORIAL HepG2 Assay for M06 Transcription Factor (Internal Marker) (AID 2282983); details: HepG2 Attagene TRANS M06 internal marker reporter;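 note: reporter transcript level by RT-PCR then capillary electrophoresis fluorescence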
Outline: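 Human liver HepG2 cells bearing transiently transfected chimeric NR-GAL4 reporter units were treated with chemicals for 24 h. Total RNA was reverse-transcribed, reporter sequences amplified and labelled, then quantified by capillary electrophoresis. Activity was fitted upward relative to DMSO.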

[5] = target: Nuclear receptor subfamily 4 group A member 2 (Homo sapiens) (UniProt P43354); test: ATG_NURR1_TRANS: Attagene TRANS-FACTORIAL HepG2 Assay for human Nuclear Receptor Related Protein 1 (NURR1) (AID 2282985); details: HepG2 Attagene TRANS reporter, mRNA readout
Outline: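 Measures transcriptional activation by an exogenous NR-Gal4 chimera in transfected HepG2 liver cells. After 24 h, reporter RNA is reverse-transcribed, amplified and resolved by capillary electrophoresis; DMSO defines baseline.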

[6] = ATG_NF_kB_CIS: Attagene CIS-FACTORIAL HepG2 Assay for human Nuclear Factor Kappa B (NF-kB) (AID 2282991; active = hit-call score of the fitted dose curve at least 0.9, where 1 is the maximum; inactive = score below 0.9); details: HepG2 Attagene cis-factorial NF-kB reporter mRNA; actives raise or lower the signal
Outline: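 HepG2, transient multi-reporter transfection, cis promoter elements (endogenous TFs). 24 h exposure. Total RNA → RT → PCR → 6-FAM label → HpaI → CE. Gain/loss vs DMSO.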

[7] = target: human Peroxisome Proliferator-activated Receptor delta (PPARd), PPARD (gene 5467) (UniProt Q03181); test: ATG_PPARd_TRANS: Attagene TRANS-FACTORIAL HepG2 Assay for human Peroxisome Proliferator-activated Receptor delta (PPARd) (AID 2283002)
Outline: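 Read-out is induced reporter mRNA, quantified by RT-PCR with fluorescent labelling and capillary electrophoresis after 24 h dosing. Cells are HepG2 transiently carrying multiple GAL4-UAS reporter units driven by exogenous NR-GAL4 chimeras; DMSO serves as baseline.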

[8] = target: Peroxisome proliferator-activated receptor gamma (Homo sapiens) (UniProt P37231); test: ATG_PPARg_TRANS: Attagene TRANS-FACTORIAL HepG2 Assay for human Peroxisome Proliferator-activated Receptor-gamma (PPARg) (AID 2283007)
Outline: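 Multiplexed reporter transcription units in HepG2, 24 h dosing, reporter transcripts quantified by fluorescent RT-PCR and capillary electrophoresis. Increase over DMSO scored.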

[9] = target: human Thyroid Receptor alpha (THRa1), THRA (gene 7067) (UniProt P10827); test: ATG_THRa1_TRANS: Attagene TRANS-FACTORIAL HepG2 Assay for human Thyroid Receptor alpha (THRa1) (AID 2283014)
Outline: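 First, HepG2 cells receive multiple GAL4-UAS reporter units and the chimeric receptor. They are then dosed for 24 h, after which RNA is reverse-transcribed, amplified, labelled, HpaI-cut and sized by capillary electrophoresis; gain relative to DMSO is scored.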

[10] = TOX21_p53_BLA_p4_viability: Viability Assessment in the Tox21 HCT-116 p53 Agonism Beta-lactamase Assay, Phase 4 (AID 2283597);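 note: hits lower the luminescence signal meaning cytotoxicity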
Outline: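 Viability is taken as cellular ATP: after 16 h compound exposure of HCT116 cells and a 2 h room-temperature CCF4-AM substrate step, CellTiter-Glo reagent is added and luminescence is measured 30 min later.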

[11] = CCTE_Harrill_HTTr_Viability_MCF7: CCTE's 6-hour Cell Viability Assessment for the High-Throughput Transcriptomics (HTTr) Platform, in MCF-7 cells cultured in DMEM + 10% fetal bovine serum, Harrill Lab (AID 2284010; active = hit-call score of the fitted dose curve at least 0.9, where 1 is the maximum; inactive = score below 0.9)
Outline: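 Eight-point concentration series, six-hour exposure. Propidium iodide exclusion imaged to assess membrane integrity as a cytotoxicity readout; bidirectional fitting was done with DMSO as negative control and activity baseline.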

[12] = CCTE_Harrill_HTTr_Apoptosis_MCF7: CCTE's 6-hour Apoptosis Assessment for the High-Throughput Transcriptomics (HTTr) Platform, in MCF-7 cells cultured in DMEM + 10% fetal bovine serum, Harrill Lab (AID 2284011; active = hit-call score of the fitted dose curve at least 0.9, where 1 is the maximum; inactive = score below 0.9)
Outline: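 Cells are dosed with test chemicals at eight concentrations and imaged 6 hours later for caspase-3/7 activity using a green fluorogenic detection reagent. Activity is fitted in both directions against DMSO controls.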

[13] = target: Glucocorticoid receptor (Homo sapiens) (UniProt P04150); test: ATG_GR_TRANS: Attagene TRANS-FACTORIAL HepG2 Assay for human Glucocorticoid Receptor (GR) (AID 2282978); details: HepG2 Attagene TRANS GR reporter, mRNA transcription;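 note: activators score as hits since higher reporter transcript over DMSO is fitted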
Outline: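 Measurement of GAL4-UAS-driven reporter mRNA in human HepG2 liver cells 24 h post-dosing, using RT-PCR with fluorescent labelling and capillary electrophoresis; the transfected constructs report exogenous NR-GAL4 chimera activity, fitted upward against DMSO.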

[14] = target: human Vitamin D Receptor (VDR), VDR (gene 7421) (UniProt P11473); test: ATG_VDR_TRANS: Attagene TRANS-FACTORIAL HepG2 Assay for human Vitamin D Receptor (VDR) (AID 2283022)
Outline: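 Fluorescence of labelled reporter cDNA fragments, resolved by capillary electrophoresis, gives mRNA induction after 24 h treatment of HepG2 cells carrying transfected Gal4-fusion reporter units. Activity is fitted in the positive direction with DMSO as baseline.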

[15] = ATG_VDRE_CIS: Attagene CIS-FACTORIAL HepG2 Assay for human Vitamin D Receptor Element (VDRE) (AID 2282968; active = hit-call score of the fitted dose curve at least 0.9, where 1 is the maximum; inactive = score below 0.9); details: HepG2 VDRE cis-reporter transcription, actives raise or lower the signal
Outline: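 Measures endogenous factor activity through cis-element-driven reporter transcripts in transiently transfected HepG2. Cells are treated 24 h; reporter mRNA is quantified by RT-PCR and capillary electrophoresis; fitting is bidirectional.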

[16] = target: Nuclear receptor subfamily 1 group I member 3 (Homo sapiens) (UniProt Q14994); test: ATG_CAR_TRANS: Attagene TRANS-FACTORIAL HepG2 Assay for human Constitutive Androstane Receptor (CAR) (AID 2282969); details: HepG2 Attagene TRANS-FACTORIAL CAR reporter;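 note: activators raise reporter mRNA above DMSO so AC50 marks induction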
Outline: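 Signal is reporter mRNA induction relative to DMSO, measured 24 h after dosing by RT-PCR with fluorescent primer extension and capillary electrophoresis. Human HepG2 liver cells carried transiently transfected chimeric NR-Gal4/GAL4-UAS reporter constructs.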

[17] = ATG_M_19_TRANS: Attagene TRANS-FACTORIAL HepG2 Assay for M19 Transcription Factor (Internal Marker) (AID 2282974); details: HepG2 Attagene TRANS-FACTORIAL M19 internal marker reporter
Outline: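 Measured here: internal-marker reporter transcript from HepG2 cells transfected with MRTUs, harvested at 24 h. cDNA PCR products were 6-FAM labelled by primer extension, cut with HpaI for 2 h at 37 C, and resolved by CE.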

[18] = ATG_GAL4_TRANS: Attagene TRANS-FACTORIAL HepG2 Assay for GAL4 (Internal Marker) (AID 2282976); details: HepG2 Attagene TRANS GAL4 internal marker reporter
Outline: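 Fluorescence from capillary electrophoresis of labelled RT-PCR products quantifies reporter mRNA induction after 24 h dosing of HepG2 cells carrying transfected GAL4-UAS reporter transcription units. Vehicle DMSO serves as baseline.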

[19] = target: human RAR-related Orphan Receptor beta (RORb), RORB (gene 6096) (UniProt Q92753); test: ATG_RORb_TRANS: Attagene TRANS-FACTORIAL HepG2 Assay for human RAR-related Orphan Receptor beta (RORb) (AID 2283010)
Outline: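 Multiplexed transcription-factor reporter assay: HepG2 cells transiently carrying NR-Gal4/GAL4-UAS constructs, 24 h treatment, mRNA quantified by RT-PCR plus capillary electrophoresis fluorescence; activity scored as induction over DMSO.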

[20] = target: human RAR-related Orphan Receptor gamma (RORg), RORC (gene 6097) (UniProt P51449); test: ATG_RORg_TRANS: Attagene TRANS-FACTORIAL HepG2 Assay for human RAR-related Orphan Receptor gamma (RORg) (AID 2283011)
Outline: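 Activity is scored as increase in GAL4-UAS reporter mRNA over DMSO, detected by fluorescent RT-PCR and capillary electrophoresis in HepG2 cells transiently expressing a RORg-Gal4 chimera, 24 h after dosing.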

Measured: AC50

Oxysterols receptor LXR-beta (Homo sapiens), sequence (P55055 whole entry, looked up, the tested form may be a part): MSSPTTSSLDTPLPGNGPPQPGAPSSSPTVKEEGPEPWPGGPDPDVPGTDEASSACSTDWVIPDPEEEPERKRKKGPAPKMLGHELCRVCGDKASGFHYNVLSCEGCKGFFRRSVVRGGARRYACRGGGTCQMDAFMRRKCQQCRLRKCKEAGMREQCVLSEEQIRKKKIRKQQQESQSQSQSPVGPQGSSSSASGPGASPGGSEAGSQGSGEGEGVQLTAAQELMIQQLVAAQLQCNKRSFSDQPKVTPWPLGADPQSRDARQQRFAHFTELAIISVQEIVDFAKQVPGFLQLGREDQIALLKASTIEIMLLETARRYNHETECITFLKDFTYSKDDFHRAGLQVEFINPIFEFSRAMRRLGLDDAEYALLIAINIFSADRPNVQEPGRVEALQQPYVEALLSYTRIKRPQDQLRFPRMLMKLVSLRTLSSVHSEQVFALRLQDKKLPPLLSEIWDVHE
human Thyroid Receptor alpha (THRa1), THRA (gene 7067), sequence (P10827 whole entry, looked up, the tested form may be a part): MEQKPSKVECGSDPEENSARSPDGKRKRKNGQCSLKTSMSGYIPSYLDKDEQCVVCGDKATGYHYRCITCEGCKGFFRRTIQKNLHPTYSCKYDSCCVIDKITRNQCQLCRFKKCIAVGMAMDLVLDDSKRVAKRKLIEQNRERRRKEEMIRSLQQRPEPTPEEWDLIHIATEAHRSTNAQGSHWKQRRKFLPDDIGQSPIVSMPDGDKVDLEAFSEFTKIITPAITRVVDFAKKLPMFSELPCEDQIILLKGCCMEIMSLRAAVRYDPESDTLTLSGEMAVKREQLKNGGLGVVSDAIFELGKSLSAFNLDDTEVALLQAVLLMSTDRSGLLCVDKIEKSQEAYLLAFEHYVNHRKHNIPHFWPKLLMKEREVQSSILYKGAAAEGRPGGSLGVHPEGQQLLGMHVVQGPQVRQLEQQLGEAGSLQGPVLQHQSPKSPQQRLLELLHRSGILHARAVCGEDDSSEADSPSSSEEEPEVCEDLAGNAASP
Nuclear receptor subfamily 1 group I member 3 (Homo sapiens), sequence (Q14994 whole entry, looked up, the tested form may be a part): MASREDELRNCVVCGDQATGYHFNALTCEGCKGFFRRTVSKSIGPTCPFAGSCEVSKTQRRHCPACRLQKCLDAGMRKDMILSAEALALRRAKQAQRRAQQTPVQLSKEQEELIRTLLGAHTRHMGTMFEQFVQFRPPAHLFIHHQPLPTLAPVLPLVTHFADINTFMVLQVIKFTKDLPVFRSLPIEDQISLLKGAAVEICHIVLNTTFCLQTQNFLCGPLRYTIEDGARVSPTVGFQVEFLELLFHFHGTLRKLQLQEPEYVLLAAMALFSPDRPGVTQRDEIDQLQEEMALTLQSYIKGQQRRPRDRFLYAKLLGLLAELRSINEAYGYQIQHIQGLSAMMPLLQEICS
human Vitamin D Receptor (VDR), VDR (gene 7421), sequence (P11473 whole entry, looked up, the tested form may be a part): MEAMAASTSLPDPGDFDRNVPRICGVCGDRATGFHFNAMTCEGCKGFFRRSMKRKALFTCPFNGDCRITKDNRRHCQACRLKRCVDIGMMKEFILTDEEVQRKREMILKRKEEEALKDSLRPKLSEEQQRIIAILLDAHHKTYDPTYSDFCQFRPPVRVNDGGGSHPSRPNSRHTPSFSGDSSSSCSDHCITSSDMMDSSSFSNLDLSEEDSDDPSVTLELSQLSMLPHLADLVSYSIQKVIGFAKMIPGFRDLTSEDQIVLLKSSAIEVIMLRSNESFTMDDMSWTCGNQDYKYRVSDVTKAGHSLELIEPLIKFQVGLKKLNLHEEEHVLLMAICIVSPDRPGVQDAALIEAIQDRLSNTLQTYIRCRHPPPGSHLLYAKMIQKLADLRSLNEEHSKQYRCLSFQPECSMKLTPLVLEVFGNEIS
Glucocorticoid receptor (Homo sapiens), sequence (P04150 whole entry, looked up, the tested form may be a part): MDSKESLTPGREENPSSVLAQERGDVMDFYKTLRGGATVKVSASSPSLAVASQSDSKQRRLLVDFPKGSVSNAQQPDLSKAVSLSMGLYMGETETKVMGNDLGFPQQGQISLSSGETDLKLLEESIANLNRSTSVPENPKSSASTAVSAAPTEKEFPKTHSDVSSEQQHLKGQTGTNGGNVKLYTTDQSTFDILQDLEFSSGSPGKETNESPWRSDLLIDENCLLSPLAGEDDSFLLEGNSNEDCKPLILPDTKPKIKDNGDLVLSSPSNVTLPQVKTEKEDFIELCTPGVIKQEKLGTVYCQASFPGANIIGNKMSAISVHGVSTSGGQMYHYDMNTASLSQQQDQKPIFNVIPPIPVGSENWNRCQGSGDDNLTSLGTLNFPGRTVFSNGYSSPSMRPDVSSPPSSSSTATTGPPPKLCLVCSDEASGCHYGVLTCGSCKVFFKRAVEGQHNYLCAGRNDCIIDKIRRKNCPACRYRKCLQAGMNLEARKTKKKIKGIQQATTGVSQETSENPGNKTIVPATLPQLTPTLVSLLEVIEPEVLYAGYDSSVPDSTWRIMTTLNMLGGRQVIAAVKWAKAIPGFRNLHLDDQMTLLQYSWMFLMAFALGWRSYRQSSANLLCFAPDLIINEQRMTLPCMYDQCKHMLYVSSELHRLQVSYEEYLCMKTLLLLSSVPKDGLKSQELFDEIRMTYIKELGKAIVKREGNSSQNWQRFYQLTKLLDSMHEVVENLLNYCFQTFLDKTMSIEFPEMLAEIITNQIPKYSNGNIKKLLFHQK
Oxysterols receptor LXR-alpha (Homo sapiens), sequence (Q13133 whole entry, looked up): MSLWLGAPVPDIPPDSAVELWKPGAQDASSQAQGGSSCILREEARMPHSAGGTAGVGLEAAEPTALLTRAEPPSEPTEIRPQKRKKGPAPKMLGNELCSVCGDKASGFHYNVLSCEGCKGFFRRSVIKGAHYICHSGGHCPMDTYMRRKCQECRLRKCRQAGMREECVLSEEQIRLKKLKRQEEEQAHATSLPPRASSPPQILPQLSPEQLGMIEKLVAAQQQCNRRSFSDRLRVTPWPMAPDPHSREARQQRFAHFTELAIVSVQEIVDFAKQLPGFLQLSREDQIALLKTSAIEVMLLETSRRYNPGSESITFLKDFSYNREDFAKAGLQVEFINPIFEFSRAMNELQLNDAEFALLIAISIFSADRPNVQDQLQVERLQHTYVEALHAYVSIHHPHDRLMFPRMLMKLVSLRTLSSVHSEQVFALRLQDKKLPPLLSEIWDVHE
human RAR-related Orphan Receptor gamma (RORg), RORC (gene 6097), sequence (P51449 whole entry, looked up, the tested form may be a part): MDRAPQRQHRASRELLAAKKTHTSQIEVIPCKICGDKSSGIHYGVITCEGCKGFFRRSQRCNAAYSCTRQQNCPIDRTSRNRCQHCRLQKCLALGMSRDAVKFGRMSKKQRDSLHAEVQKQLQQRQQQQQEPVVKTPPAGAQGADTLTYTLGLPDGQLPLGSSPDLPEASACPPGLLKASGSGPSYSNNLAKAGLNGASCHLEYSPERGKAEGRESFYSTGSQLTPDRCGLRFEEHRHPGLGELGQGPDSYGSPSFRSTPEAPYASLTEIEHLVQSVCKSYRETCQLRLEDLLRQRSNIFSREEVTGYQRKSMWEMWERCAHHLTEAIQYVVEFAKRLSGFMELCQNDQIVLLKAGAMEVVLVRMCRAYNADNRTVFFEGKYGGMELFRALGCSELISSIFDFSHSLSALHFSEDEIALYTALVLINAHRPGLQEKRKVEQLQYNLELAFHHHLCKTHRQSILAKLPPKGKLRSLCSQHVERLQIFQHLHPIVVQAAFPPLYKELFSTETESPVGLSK
Peroxisome proliferator-activated receptor gamma (Homo sapiens), sequence (P37231 whole entry, looked up): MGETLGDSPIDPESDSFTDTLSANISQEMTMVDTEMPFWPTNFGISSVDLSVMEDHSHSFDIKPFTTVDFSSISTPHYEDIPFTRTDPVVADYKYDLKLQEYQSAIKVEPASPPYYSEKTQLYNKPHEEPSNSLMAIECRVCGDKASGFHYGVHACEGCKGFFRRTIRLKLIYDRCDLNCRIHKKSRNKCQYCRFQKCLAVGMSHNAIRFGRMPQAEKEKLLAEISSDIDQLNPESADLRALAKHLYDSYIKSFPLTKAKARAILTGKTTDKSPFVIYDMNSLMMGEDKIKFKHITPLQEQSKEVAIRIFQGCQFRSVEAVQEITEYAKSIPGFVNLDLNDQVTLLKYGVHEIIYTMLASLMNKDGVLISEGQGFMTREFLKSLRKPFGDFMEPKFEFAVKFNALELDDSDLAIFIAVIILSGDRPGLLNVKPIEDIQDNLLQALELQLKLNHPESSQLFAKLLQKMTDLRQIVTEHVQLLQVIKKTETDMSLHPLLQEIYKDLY
human Peroxisome Proliferator-activated Receptor delta (PPARd), PPARD (gene 5467), sequence (Q03181 whole entry, looked up, the tested form may be a part): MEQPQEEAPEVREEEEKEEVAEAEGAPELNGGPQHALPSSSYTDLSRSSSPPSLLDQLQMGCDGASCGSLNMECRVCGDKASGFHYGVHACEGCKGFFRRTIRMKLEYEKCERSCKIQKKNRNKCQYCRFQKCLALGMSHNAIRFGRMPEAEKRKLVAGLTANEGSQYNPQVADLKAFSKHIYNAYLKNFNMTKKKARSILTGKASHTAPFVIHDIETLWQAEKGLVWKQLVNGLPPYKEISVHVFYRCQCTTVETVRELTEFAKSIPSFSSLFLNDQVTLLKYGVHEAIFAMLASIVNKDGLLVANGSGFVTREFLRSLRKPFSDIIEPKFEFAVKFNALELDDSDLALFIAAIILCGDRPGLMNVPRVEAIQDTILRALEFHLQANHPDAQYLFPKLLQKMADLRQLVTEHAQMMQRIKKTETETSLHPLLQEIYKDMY
Bile acid receptor (Homo sapiens), sequence (Q96RI1 whole entry, looked up, the tested form may be a part): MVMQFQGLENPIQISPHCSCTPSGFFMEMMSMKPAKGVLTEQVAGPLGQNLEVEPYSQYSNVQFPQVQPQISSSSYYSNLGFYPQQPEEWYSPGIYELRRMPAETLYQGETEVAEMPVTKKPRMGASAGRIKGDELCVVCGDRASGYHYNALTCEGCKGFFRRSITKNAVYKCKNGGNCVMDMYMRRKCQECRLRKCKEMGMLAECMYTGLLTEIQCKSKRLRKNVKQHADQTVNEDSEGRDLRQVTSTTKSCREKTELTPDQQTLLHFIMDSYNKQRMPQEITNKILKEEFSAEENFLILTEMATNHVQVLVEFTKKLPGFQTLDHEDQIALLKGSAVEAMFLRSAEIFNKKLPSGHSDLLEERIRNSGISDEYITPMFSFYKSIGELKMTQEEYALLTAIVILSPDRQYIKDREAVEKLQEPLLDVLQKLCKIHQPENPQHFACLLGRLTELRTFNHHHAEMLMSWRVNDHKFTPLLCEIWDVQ

Oc1ccc(Cl)cc1C1CCCC1
inactive: [2] | [3] | [4] | [6] | [7] | [9] | [11] | [12]
active: [1] 18.5 µM | [5] 8.65 µM | [8] 33.4 µM | [10] 66.6 µM

CCCCCC[C@@H](O)C/C=C\CCCCCCCC(=O)O
active: [5] 108 µM | [7] 27.3 µM | [8] 27.4 µM | [10] 40.5 µM and 27.9 µM
inactive: [13] | [1] | [3] | [6] | [9] | [14] | [10] | [11] | [12]

O=C(C(=O)c1ccccc1)c1ccccc1
inactive: [15] | [16] | [17] | [6] | [9] | [11] | [12]

CC(=O)OC(C)(C)Cc1ccccc1
not listed: [8] | [9] | [10] | [11] | [12] | [13] | [15] | [16]
inactive: all other assays above

C=C1CC[C@H]2C[C@@H]1C2(C)C
inactive: [18] | [2] | [3] | [4] | [5] | [7] | [8] | [20] | [14]

O=[N+]([O-])c1ccc2nc[nH]c2c1
inactive: [17] | [1] | [2] | [5] | [6] | [8] | [19] | [20] | [9] | [11] | [12]

CCCN[C@H]1CCc2nc(N)sc2C1
inactive: [15] | [17] | [2] | [3] | [14] | [10]

COCCCN
inactive: [15] | [16] | [17] | [18] | [2] | [5] | [7] | [8] | [20] | [9] | [10]

CC/C=C\CC/C=C/C(OCC)OCC
active: [6] 100 µM
inactive: [16] | [3] | [4] | [5] | [7] | [19] | [20] | [9] | [10]

Oc1cccc2ccccc12
inactive: [1] | [5] | [7] | [20] | [9] | [14] | [10] | [11] | [12]

F[B-](F)(F)F
inactive: [15] | [17] | [2] | [5] | [19]

O=C(O)/C=C/C(=O)O
not listed: [1] | [3] | [8] | [10] | [16] | [17] | [20]
inactive: all other assays above

CC(C)CC(=O)O
inactive: [15] | [16] | [18] | [13] | [4] | [6] | [19] | [14] | [10] | [11] | [12]

From PubChem BioAssay (EPA / NIEHS)
